Results filed as inconclusive are left out. Where a call stands in place of a potency, no number is given. Calls of active or inactive are those of the source. The call rests on the fitted dose curve.

Sequence of Atrial natriuretic peptide receptor 1 (Homo sapiens) (P16066 whole entry, looked up, the tested form may be a part): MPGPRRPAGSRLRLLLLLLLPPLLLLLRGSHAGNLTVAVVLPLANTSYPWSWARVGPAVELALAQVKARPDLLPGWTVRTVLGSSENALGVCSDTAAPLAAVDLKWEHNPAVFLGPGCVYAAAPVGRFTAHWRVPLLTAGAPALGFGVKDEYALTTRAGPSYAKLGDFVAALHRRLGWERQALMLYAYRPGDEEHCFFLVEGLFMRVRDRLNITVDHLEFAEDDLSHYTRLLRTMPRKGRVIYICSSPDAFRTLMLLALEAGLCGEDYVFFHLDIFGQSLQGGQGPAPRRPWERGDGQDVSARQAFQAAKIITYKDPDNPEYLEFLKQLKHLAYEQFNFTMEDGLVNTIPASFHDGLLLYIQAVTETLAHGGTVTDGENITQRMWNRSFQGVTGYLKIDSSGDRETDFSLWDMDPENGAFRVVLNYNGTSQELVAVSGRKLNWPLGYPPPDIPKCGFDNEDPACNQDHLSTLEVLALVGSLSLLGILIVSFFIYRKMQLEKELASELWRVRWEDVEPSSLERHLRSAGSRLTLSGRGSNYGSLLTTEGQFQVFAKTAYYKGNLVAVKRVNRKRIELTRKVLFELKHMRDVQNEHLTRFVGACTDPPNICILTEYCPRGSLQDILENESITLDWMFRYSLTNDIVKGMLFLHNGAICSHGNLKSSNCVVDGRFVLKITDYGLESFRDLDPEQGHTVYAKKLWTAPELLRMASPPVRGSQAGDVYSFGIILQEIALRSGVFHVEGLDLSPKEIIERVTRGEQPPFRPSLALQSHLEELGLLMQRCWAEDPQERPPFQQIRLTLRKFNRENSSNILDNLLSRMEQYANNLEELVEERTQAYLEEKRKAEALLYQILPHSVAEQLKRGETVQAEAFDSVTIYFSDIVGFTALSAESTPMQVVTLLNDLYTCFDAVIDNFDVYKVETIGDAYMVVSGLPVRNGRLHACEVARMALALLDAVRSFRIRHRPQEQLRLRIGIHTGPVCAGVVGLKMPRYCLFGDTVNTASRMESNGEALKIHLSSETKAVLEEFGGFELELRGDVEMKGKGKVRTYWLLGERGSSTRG

The test addresses Atrial natriuretic peptide receptor 1 (Homo sapiens) (UniProt P16066). Kind of test: Natriuretic polypeptide receptor (hNpr1) antagonism - Pilot screen (AID 1347049). As to conditions: hNpr1 cells, antagonist mode cGMP read-out; series mostly up to 57.5 µM. Here is the method: In order to identify small molecular compounds that inhibit the hNpr1 receptor we developed a high-throughput assay to measure inhibition of the guanylate cyclase activity of the receptor. cGMP production was measured using a circular permutated Firefly luciferase (FLuc) enzyme functionally linked to the cGMP binding domain of human phosphodiesterase 5 (GloSensor technology pGS-40F, (Fan, F. et al. 2008). The cGMP-sensor was expressed in human embryonic kidney 293 (HEK-293) cells and FLuc activity was measured after stimulation with hNrp agonist peptide. hNrp agonists activates the receptor's associated guanylyl cyclase (GC) domain producing cGMP which then binds to the GloSensor resulting in FLuc activation, the enzymatic activity of which can be measured as bioluminescence with addition of luciferin substrate.
F. Fan, B. F. Binkowski, B. L. Butler, P. F. Stecha, M. K. Lewis, K. V. Wood, Novel genetically encoded biosensors using firefly luciferase. ACS Chem Biol 3, 346-351 (2008).
This assay was initially piloted by testing with a small diversity library of compounds with known pharmacological activity.
PROTOCOL TABLES (as described by Inglese J, Shamu CE and Guy RK. 2007)
SEQUENCE No. (e.g., 1, 2, 3, etc.); […] (e.g., Cells, Incubation, Reagent, etc.); VALUE and DESCRIPTION.
1. Cells. Seed 1500 HEK293 cGMP-sensor cells expressing hNpr1 per well in 4uL into Greiner 1536-well white/solid bottom high base, tissue culture-treated plates.
2. Incubation. Incubate plated cells at 37C in 5% CO2, 95% RH overnight.
3. Reagent. Add 1uL per well GloSensor reagent from Promega (2% final concentration) or CO2 independent media vehicle control to respective columns of Greiner 1536-well plates.
4. Incubation. Incubate plated cells at room temperature for 2 h, protect from light.
5. Compounds. Library compounds and A-71915 control added at 23 nL per well, transferred by Pin Tool.
6. Incubation. Incubate plated cells for 30 min. at room temperature, protect from light.
7. Detector. GloSensor baseline pre-read luminescence measured using CCD-based camera (Viewlux).
8. Compound. Add 1uL of hNppA peptide to 0.1 nM final concentration to stimulate hNpr1 or CO2 independent media as vehicle control.
9. Incubation. Incubate treated cells at room temperature for 20 min., protect from light.
10. Detector. GloSensor post-hNppA luminescence measured using CCD-based camera (Viewlux).
NOTES (numbers refer to Sequence numbers above)
1. HEK293 cells expressing hNpr1 and GIP/pGS-40F grown to 85-95% confluence (48-72 h) in T175 culture flasks (CO2 independent media supplemented with 10% FBS, 1% Pen/Strep antibiotics and 1 ug/mL puromycin). Trypsinize and harvest cells from T175 culture flasks and filter through 40 um cell strainer. Cells counted with Invitrogen Countess (30,000,000 - 50,000,000 cells/flask). Cells diluted to a final concentration of 375 cells/uL in CO2 independent media and a Millipore multidrop used to dispense 1500 cells per well (4uL/well) into 9 x 1536-well Greiner White/Solid bottom, high base tissue-culture treated (TC) plates and one Aurora 1536-well Black/Clear bottom, low base, TC plate (for visual inspection of cell health throughout the duration of the assay).
2. Cells incubated overnight at ambient temperature, 24 h. at 37C in 95% RH incubator protected from light, covered with metal lid with gas-exchange holes.
3. Prepare GloSensor Reagent (Promega): Reconstitute GloSensor luciferase substrate by adding 8.2mL Hepes buffer to 250mg substrate, mix well, protect from light and stored at -80C. Prepare a fresh 12% GloSensor solution in CO2 independent supplemented plating media (see above). Mix well and store at ambient temperature, protected from light. 1uL 12% GloSensor Luciferase Reagent added (2% final concentration) to respective columns of 9 x 1536-well Greiner plate with BioRaptr, 1uL CO2 independent plating media added to respective columns as vehicle control with BioRaptr.
4. […]
With `CNCCCC12CCC(c3ccccc31)c1ccccc12`, the Potency entry is “inactive”. Turning to `NC(=O)OCC(COC(N)=O)c1ccccc1`, the Potency result is “inactive”. With `CCC1(c2ccccc2)C(=O)NCNC1=O`, the Potency entry is “inactive”.

For `COc1cc2nc(N3CCN(C(=O)C4COc5ccccc5O4)CC3)nc(N)c2cc1OC` (stereo not given), the Potency result is “inactive”. With `Cn1c(=O)c2[nH]cnc2n(C)c1=O`, the Potency entry is “inactive”. Next, `Nc1c2c(nc3ccccc13)CCCC2`: “inactive”. As for `O=C(C1CCCCC1)N1CC(=O)N2CCc3ccccc3C2C1` (stereo not given), the Potency entry was “inactive”. On to `Fc1ccc([C@@H]2CCNC[C@H]2COc2ccc3c(c2)OCO3)cc1`, for which the Potency entry was “inactive”. For `COc1ccccc1OCCNCC(O)COc1cccc2[nH]c3ccccc3c12` (stereo not given), the Potency entry was “inactive”. Regarding `NCCS(=O)(=O)O`, the Potency result is “inactive”. With `COc1ccccc1N1CCN(CC(O)COc2cccc3ccccc23)CC1` (stereo not given), the Potency entry is “inactive”. Turning to `COc1ccc2c(c1)c(CC(=O)O)c(C)n2C(=O)c1ccc(Cl)cc1`, the Potency entry is “inactive”. For `NC(CO)C(=O)NNCc1ccc(O)c(O)c1O` (stereo not given) the value was “inactive”; for `O=C(CCCN1CCC(O)(c2ccc(Cl)cc2)CC1)c1ccc(F)cc1`, “inactive”; for `C[C@](N)(Cc1ccc(O)c(O)c1)C(=O)O`, “inactive”. On to `CCCNCC(O)COc1ccccc1C(=O)CCc1ccccc1` (stereo not given), for which the Potency entry is “inactive”. For the molecule `OCCN1CCN(CCCN2c3ccccc3Sc3ccc(C(F)(F)F)cc32)CC1`, the Potency result was “inactive”. Take `OCCN(CCO)c1nc(N2CCCCC2)c2nc(N(CCO)CCO)nc(N3CCCCC3)c2n1`: the Potency result was “inactive”. As for `CC(C(=O)O)c1cccc(C(=O)c2ccccc2)c1` (stereo not given), the Potency result is “inactive”.

In the case of `Clc1ccc2nsnc2c1NC1=NCCN1`, the Potency entry was “inactive”. `Cc1ccccc1N1C(=O)c2cc(S(N)(=O)=O)c(Cl)cc2NC1C` (stereo not given): the Potency result was “inactive”. As for `NC12CC3CC(CC(C3)C1)C2`, the Potency result is “inactive”. Turning to `COc1cc2nc(N3CCN(C(=O)c4ccco4)CC3)nc(N)c2cc1OC`, the Potency result was “inactive”.

As to `CN(C)c1nc(N(C)C)nc(N(C)C)n1`, the Potency result was “inactive”. Turning to `CC#C[C@]1(O)CC[C@H]2[C@@H]3CCC4=CC(=O)CCC4=C3[C@@H](c3ccc(N(C)C)cc3)C[C@@]21C`, the Potency result is “inactive”.

Take `Cc1cc(C(C)(C)C)c(O)c(C)c1CC1=NCCN1`: the Potency entry is “inactive”.

Consider `O=c1c(O)c(-c2ccc(O)c(O)c2)oc2cc(O)cc(O)c12`, for which the Potency result is “inactive”. Next, `C[C@H]1c2cccc(O)c2C(O)=C2C(=O)[C@]3(O)C(O)=C(C(N)=O)C(=O)[C@@H](N(C)C)[C@@H]3[C@@H](O)[C@@H]21`: “inactive”; `NC(=O)NO`: “inactive”; `CN1C2CCC1CC(OC(=O)C(CO)c1ccccc1)C2` (stereo not given): “inactive”.

For `CN1CCN(C2=Nc3cc(Cl)ccc3Nc3ccccc32)CC1`, the Potency entry was “inactive”. As for `O=c1[nH]cc(F)c(=O)[nH]1`, the Potency entry was “inactive”. With `COc1nc(C)nc(Cl)c1NC1=NCCN1`, the Potency entry is “inactive”.

Regarding `Cn1cnc2c1c(=O)[nH]c(=O)n2C`, the Potency entry is “inactive”. As for `CCC1(C)CC(=O)NC1=O` (stereo not given), the Potency result is “inactive”. On to `NCCc1cnc[nH]1`, for which the Potency result was “inactive”. `CC12CC3CC(C)(C1)CC(N)(C3)C2`: the Potency result is “inactive”. For `Cc1cn([C@H]2C[C@H](N=[N+]=[N-])[C@@H](CO)O2)c(=O)[nH]c1=O` the value was “inactive”; for `COc1cc2nc(N(C)CCCNC(=O)C3CCCO3)nc(N)c2cc1OC` (stereo not given), “inactive”; for `CC1COc2c(N3CCN(C)CC3)c(F)cc3c(=O)c(C(=O)O)cn1c23` (stereo not given), “inactive”.

The record behind these values is PubChem BioAssay (NCATS).
